# Assays:
# Assay in all cases: DAPPL (digital affinity profiling via proximity ligation, sequencing); 10 mM Tris-HCl pH 7.5, 50 mM NaCl, 1 mM DTT, 4% glycerol, room temperature, 30 min; GST-TFs on glutathione beads, 16-mer random dsDNA library, 0.1% formaldehyde crosslink after washing; high values mean tight binding
# FLI1 = target: T1, FLI1 (Homo sapiens, UniProt Q01543 1-452); conditions: protein: recombinant; tags: N-terminal GST; dsDNA, one strand shown
# T1 sequence: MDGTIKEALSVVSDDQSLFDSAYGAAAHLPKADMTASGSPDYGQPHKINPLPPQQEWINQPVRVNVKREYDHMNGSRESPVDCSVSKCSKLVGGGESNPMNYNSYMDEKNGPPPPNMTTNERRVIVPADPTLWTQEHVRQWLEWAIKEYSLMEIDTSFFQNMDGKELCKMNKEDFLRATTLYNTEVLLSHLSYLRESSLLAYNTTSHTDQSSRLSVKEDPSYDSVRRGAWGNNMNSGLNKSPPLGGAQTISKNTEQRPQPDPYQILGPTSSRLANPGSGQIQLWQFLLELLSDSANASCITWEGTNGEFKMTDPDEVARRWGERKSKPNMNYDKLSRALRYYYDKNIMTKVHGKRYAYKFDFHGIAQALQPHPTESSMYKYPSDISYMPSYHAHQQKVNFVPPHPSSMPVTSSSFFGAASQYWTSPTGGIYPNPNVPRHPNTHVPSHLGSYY
# In short: (§1)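 Pools were built from human transcription factors expressed in yeast as GST fusions, captured on glutathione beads and DNA-barcoded, along with a tag-only sample. Incubation with 200 nmole of a 16-mer random double-stranded DNA library lasted 30 min at room temperature in Tris/NaCl/DTT/glycerol buffer, and was followed by washing, 0.1% formaldehyde crosslinking, proximity ligation, PCR amplification and Illumina NextSeq500 sequencing. Binding signal is the quotient of each hexamer's read frequency for a factor and its frequency for the tag-only sample.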
# ELK1 = target: T2, ELK1 (Homo sapiens, UniProt P19419 1-428); conditions: protein: recombinant; tags: N-terminal GST; dsDNA, one strand shown
# T2 sequence: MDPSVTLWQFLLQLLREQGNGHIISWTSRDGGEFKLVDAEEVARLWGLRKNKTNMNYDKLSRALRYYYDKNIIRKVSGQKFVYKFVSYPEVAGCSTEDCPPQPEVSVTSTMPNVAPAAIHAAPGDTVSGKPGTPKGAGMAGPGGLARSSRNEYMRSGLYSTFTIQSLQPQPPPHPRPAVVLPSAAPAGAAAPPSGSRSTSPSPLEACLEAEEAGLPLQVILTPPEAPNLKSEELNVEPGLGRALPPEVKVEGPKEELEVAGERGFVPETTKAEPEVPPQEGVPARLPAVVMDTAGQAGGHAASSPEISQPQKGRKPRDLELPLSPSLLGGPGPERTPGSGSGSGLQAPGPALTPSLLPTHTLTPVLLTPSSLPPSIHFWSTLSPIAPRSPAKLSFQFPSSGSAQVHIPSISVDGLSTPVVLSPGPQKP
# In short: as §1
# GABPA = target: T3, GABPA (Homo sapiens, UniProt Q06546 1-454); conditions: protein: recombinant; tags: N-terminal GST; dsDNA, one strand shown
# T3 sequence: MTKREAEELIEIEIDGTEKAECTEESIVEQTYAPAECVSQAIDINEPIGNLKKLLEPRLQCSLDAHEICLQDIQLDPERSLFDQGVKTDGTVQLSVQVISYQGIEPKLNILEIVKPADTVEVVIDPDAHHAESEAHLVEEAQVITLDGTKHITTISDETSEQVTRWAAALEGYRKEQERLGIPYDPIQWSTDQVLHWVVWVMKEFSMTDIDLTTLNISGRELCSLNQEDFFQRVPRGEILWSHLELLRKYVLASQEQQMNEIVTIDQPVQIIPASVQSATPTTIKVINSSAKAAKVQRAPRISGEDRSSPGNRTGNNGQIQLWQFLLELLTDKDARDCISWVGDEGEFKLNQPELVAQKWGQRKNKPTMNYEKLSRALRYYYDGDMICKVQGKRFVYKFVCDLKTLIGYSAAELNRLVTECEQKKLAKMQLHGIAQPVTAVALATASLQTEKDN
# In short: as §1
# ERG = target: T4, ERG (Homo sapiens, UniProt P11308 1-479); conditions: protein: recombinant; tags: N-terminal GST; dsDNA, one strand shown
# T4 sequence: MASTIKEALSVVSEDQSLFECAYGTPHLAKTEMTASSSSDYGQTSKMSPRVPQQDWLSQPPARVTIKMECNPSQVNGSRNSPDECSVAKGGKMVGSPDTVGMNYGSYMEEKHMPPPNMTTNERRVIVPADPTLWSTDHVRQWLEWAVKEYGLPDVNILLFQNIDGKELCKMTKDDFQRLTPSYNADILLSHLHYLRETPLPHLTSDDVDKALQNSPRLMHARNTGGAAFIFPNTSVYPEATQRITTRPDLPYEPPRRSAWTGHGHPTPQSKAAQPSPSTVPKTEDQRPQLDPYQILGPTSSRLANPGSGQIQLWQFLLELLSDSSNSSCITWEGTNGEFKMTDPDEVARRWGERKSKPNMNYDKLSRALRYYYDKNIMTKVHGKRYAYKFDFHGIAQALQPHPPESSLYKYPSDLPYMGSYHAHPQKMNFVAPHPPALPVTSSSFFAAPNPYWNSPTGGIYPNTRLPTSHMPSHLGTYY
# In short: as §1
# ELF1 = ELF1 (Homo sapiens, UniProt P32519 1-619); conditions: protein: recombinant; tags: N-terminal GST; dsDNA, one strand shown
# ELF1, sequence (P32519 whole entry): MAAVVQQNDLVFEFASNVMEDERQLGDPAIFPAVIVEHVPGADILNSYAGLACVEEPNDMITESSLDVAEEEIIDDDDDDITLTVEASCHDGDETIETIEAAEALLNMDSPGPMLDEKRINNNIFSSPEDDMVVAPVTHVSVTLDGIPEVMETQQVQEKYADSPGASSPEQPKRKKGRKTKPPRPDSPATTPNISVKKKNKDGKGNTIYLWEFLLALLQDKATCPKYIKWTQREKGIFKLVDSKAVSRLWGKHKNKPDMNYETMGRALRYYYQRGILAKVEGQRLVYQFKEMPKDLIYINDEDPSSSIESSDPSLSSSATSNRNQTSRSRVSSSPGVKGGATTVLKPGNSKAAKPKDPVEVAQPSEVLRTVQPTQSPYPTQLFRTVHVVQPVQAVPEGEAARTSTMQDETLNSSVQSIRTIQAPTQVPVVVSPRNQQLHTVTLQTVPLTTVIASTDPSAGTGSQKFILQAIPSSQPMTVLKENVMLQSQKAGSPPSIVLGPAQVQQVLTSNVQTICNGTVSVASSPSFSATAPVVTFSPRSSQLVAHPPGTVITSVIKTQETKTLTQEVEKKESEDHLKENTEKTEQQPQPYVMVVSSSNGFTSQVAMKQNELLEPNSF
# In short: as §1
# EHF = target: T5, EHF (Homo sapiens, UniProt Q9NZC4 1-300); conditions: protein: recombinant; tags: N-terminal GST; dsDNA, one strand shown
# T5 sequence: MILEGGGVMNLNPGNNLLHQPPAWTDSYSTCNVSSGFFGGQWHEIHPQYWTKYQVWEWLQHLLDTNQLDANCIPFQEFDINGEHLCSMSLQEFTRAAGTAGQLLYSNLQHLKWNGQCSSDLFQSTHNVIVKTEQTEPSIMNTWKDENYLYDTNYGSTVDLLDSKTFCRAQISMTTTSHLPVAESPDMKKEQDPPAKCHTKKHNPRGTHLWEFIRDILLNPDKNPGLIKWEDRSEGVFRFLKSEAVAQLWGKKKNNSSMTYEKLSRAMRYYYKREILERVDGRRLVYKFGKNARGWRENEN
# In short: as §1
# SPI1 = SPI1 (Homo sapiens, UniProt P17947 1-270); conditions: protein: recombinant; tags: N-terminal GST; dsDNA, one strand shown
# In short: as §1
# SPIB = SPIB (Homo sapiens, UniProt Q01892 1-262); conditions: protein: recombinant; tags: N-terminal GST; dsDNA, one strand shown
# SPIB, sequence (Q01892 whole entry): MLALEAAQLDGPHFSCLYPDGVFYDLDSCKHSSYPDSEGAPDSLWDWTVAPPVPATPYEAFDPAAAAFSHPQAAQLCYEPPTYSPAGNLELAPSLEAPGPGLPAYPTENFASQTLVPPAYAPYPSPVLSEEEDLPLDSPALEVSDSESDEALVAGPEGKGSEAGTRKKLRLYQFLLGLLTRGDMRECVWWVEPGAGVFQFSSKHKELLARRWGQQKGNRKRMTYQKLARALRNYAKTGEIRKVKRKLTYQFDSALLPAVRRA
# In short: as §1
# ELK3 = target: T6, ELK3 (Homo sapiens, UniProt P41970 1-407); conditions: protein: recombinant; tags: N-terminal GST; dsDNA, one strand shown
# T6 sequence: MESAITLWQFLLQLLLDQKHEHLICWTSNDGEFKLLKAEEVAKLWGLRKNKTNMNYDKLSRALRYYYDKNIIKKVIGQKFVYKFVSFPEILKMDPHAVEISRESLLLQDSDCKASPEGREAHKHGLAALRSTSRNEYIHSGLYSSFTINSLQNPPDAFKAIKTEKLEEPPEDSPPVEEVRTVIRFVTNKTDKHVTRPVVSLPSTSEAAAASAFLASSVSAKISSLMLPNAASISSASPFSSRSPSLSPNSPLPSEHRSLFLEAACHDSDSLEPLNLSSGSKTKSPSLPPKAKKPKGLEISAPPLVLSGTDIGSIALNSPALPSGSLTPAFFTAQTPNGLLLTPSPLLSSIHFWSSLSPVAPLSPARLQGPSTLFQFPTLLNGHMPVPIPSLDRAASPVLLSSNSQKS
# In short: as §1
# FEV = target: T7, FEV (Homo sapiens, UniProt Q99581 1-238); conditions: protein: recombinant; tags: N-terminal GST; dsDNA, one strand shown
# T7 sequence: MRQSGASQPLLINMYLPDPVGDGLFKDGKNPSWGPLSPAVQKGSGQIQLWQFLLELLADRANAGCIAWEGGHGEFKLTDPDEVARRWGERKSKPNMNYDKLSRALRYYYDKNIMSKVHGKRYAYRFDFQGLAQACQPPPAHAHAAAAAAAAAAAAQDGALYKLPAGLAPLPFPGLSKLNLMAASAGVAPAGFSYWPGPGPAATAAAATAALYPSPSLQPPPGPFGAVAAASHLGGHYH
# In short: as §1
# ETV5 = ETV5 (Homo sapiens, UniProt P41161 1-510); conditions: protein: recombinant; tags: N-terminal GST; dsDNA, one strand shown
# ETV5, sequence (P41161 whole entry): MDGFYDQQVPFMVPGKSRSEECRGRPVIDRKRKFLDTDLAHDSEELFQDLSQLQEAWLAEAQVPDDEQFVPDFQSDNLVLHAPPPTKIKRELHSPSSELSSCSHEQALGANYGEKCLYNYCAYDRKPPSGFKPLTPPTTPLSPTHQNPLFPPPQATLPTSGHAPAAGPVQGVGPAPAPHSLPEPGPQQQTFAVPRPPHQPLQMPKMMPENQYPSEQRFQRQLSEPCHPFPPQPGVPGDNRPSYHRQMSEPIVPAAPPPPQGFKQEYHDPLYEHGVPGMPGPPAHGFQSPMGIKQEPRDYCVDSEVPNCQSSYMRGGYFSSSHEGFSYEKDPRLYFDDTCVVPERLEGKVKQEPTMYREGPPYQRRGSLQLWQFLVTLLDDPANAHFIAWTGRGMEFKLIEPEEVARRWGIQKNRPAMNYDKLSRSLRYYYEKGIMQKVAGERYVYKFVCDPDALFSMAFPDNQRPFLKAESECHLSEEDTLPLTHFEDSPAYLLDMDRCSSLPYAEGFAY
# In short: as §1
# HSF1 = HSF1 (Homo sapiens, UniProt Q00613 1-529); conditions: protein: recombinant; tags: N-terminal GST; chain copies: 3; dsDNA, one strand shown
# HSF1, sequence (Q00613 whole entry): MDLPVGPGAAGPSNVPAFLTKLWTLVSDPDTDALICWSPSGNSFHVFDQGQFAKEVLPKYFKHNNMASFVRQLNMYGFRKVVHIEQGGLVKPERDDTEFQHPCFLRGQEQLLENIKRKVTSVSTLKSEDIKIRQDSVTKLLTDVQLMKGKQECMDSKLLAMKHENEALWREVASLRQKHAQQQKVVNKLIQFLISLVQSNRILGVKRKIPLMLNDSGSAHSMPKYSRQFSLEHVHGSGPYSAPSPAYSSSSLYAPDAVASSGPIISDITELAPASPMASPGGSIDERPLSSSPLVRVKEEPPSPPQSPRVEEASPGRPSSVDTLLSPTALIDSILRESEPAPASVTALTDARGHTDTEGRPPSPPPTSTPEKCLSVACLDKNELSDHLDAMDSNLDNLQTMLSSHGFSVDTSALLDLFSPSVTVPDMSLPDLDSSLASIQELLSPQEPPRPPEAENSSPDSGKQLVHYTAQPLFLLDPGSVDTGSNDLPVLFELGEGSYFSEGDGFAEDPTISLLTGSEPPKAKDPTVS
# In short: as §1
# SPIC = target: T8, SPIC (Homo sapiens, UniProt Q8N5J4 1-248); conditions: protein: recombinant; tags: N-terminal GST; dsDNA, one strand shown
# T8 sequence: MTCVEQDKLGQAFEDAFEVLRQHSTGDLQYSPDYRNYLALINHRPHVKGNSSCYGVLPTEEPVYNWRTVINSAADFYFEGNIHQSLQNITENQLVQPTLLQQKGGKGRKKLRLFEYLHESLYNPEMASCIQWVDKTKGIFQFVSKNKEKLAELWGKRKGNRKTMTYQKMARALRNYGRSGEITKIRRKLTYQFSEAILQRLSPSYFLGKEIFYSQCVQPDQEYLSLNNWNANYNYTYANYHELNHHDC
# In short: as §1
# ELF4 = ELF4 (Homo sapiens, UniProt Q99607 1-663); conditions: protein: recombinant; tags: N-terminal GST; dsDNA, one strand shown
# ELF4, sequence (Q99607 whole entry): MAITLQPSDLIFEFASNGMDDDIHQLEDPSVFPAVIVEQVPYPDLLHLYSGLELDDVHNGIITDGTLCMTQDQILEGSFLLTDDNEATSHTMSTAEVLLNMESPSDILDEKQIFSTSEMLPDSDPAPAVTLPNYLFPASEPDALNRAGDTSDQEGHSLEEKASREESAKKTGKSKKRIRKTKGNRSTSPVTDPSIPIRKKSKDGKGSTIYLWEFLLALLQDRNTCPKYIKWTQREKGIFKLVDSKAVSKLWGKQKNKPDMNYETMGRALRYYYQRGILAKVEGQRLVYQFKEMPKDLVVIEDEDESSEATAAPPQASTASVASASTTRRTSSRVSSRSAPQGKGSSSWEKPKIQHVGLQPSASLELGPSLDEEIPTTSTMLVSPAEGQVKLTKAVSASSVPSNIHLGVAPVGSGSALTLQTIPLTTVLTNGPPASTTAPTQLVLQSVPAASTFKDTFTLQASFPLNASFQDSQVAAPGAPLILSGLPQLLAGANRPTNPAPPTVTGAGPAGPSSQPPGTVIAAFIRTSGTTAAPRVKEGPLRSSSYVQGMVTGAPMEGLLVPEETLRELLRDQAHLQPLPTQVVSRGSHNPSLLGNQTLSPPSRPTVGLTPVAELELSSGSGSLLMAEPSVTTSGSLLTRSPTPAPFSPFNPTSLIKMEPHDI
# In short: as §1
# ELK4 = target: T9, ELK4 (Homo sapiens, UniProt P28324-2 1-405); conditions: protein: recombinant; tags: N-terminal GST; dsDNA, one strand shown
# T9 sequence: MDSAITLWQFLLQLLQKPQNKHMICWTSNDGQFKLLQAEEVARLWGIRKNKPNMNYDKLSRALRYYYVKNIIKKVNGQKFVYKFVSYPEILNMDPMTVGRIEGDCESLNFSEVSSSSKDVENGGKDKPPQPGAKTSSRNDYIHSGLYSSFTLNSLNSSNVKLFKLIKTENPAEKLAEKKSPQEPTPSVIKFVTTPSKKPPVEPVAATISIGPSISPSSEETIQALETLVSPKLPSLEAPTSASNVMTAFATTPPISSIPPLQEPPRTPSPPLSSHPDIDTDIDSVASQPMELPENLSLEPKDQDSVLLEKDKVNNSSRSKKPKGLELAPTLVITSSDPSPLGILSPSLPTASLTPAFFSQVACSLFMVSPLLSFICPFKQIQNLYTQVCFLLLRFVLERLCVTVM
# In short: as §1
# ETV2 = target: T10, ETV2 (Homo sapiens, UniProt O00321 1-342); conditions: protein: recombinant; tags: N-terminal GST; dsDNA, one strand shown
# T10 sequence: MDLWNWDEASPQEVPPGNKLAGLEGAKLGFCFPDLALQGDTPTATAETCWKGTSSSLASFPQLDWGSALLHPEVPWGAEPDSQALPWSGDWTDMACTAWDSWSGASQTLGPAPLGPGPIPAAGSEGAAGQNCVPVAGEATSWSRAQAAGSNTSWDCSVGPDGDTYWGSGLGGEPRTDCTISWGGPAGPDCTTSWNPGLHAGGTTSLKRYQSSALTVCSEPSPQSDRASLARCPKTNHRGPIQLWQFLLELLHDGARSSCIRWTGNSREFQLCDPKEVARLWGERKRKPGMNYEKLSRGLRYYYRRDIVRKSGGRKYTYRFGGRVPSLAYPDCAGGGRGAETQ
# In short: as §1
# ELF3 = target: T11, ELF3 (Homo sapiens, UniProt P78545 1-371); conditions: protein: recombinant; tags: N-terminal GST; dsDNA, one strand shown
# T11 sequence: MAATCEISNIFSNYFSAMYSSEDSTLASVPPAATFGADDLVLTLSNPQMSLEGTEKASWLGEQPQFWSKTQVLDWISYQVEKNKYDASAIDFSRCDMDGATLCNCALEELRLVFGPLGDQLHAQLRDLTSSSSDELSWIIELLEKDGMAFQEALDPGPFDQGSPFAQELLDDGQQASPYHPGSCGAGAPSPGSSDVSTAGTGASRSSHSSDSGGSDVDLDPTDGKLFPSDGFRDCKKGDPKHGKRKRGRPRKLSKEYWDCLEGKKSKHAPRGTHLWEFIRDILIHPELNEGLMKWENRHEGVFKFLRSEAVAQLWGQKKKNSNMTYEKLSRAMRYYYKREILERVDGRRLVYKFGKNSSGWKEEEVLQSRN
# In short: as §1
# CRX = CRX (Homo sapiens, UniProt O43186 1-299); conditions: protein: recombinant; tags: N-terminal GST; dsDNA, one strand shown
# CRX, sequence (O43186 whole entry): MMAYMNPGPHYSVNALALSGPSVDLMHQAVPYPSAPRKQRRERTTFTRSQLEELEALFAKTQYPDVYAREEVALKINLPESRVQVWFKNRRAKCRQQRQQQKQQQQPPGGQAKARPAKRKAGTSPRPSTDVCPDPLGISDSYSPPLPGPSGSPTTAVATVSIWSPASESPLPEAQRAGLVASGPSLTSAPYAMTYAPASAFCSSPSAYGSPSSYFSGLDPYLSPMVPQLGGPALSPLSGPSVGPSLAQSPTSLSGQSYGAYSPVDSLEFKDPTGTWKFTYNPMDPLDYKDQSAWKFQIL
# In short: as §1
# ETV1 = ETV1 (Homo sapiens, UniProt P50549 1-477); conditions: protein: recombinant; tags: N-terminal GST; dsDNA, one strand shown
# ETV1, sequence (P50549 whole entry): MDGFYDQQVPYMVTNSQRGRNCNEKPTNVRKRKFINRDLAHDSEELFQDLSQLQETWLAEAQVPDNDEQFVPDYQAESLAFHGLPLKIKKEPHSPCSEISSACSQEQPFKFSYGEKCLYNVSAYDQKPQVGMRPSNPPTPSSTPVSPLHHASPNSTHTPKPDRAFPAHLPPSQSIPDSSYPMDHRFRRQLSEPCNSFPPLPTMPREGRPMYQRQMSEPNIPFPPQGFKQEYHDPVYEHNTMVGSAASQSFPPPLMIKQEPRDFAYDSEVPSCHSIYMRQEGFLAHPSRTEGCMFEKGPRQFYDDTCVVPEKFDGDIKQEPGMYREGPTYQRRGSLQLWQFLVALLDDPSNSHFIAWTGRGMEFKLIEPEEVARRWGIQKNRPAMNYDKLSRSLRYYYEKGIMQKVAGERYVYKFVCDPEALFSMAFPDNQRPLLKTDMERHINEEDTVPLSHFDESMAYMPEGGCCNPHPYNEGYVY
# In short: as §1
sequence,measurement,setting,value
CCCCCA,binding signal,FLI1,"1.23 fold enrichment (6-mer frequency, TF over GST control)"
same,binding signal,ELK1,"1.18 fold enrichment (6-mer frequency, TF over GST control)"
same,binding signal,GABPA,"1.23 fold enrichment (6-mer frequency, TF over GST control)"
same,binding signal,ERG,"1.17 fold enrichment (6-mer frequency, TF over GST control)"
same,binding signal,ELF1,"1.2 fold enrichment (6-mer frequency, TF over GST control)"
same,binding signal,EHF,"1.27 fold enrichment (6-mer frequency, TF over GST control)"
same,binding signal,SPI1,"1.23 fold enrichment (6-mer frequency, TF over GST control)"
same,binding signal,SPIB,"1.27 fold enrichment (6-mer frequency, TF over GST control)"
same,binding signal,ELK3,"1.06 fold enrichment (6-mer frequency, TF over GST control)"
same,binding signal,FEV,"1.21 fold enrichment (6-mer frequency, TF over GST control)"
same,binding signal,ETV5,"1.19 fold enrichment (6-mer frequency, TF over GST control)"
same,binding signal,HSF1,"1.06 fold enrichment (6-mer frequency, TF over GST control)"
same,binding signal,SPIC,"1.16 fold enrichment (6-mer frequency, TF over GST control)"
same,binding signal,ELF4,"1.2 fold enrichment (6-mer frequency, TF over GST control)"
same,binding signal,ELK4,"1.19 fold enrichment (6-mer frequency, TF over GST control)"
same,binding signal,ETV2,"1.4 fold enrichment (6-mer frequency, TF over GST control)"
same,binding signal,ELF3,"1.3 fold enrichment (6-mer frequency, TF over GST control)"
same,binding signal,CRX,"1.02 fold enrichment (6-mer frequency, TF over GST control)"
same,binding signal,ETV1,"1.18 fold enrichment (6-mer frequency, TF over GST control)"

# Reference: paper PMC7862700, “An all-to-all approach to the identification of sequence-specific readers for epigenetic DNA modifications on cytosine”
